What was measured:
Test in all cases: PBM binding z-score (relative to random genomic background probes); higher = stronger binding; sequences stand for … in GC…GCGATTGACAGCGTAGAATGAAGG
[1] = tested on: FXR:RXRa (NR concentration 270 nM, RXRa partner concentration 90 nM)
Method in brief: (§1)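 Binding buffer was PBS pH 7.4 with 2% milk, 0.02% Triton X-100, 1 mM DTT, 0.2 mg/mL BSA and 0.4 mg/ml salmon testes DNA. In it, ligand-free nuclear receptor dimers were incubated 1 h on custom Agilent 4×180K protein-binding microarrays carrying double-stranded probes. Antibodies against each partner (one per run) detected binding, and z-scores were calculated against random background probes after regression normalization of scanned fluorescence.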

[2] = tested on: LXRa:RXRa (NR concentration 270 nM, RXRa partner concentration 90 nM)
Method in brief: as §1

[3] = tested on: LXRa homodimer (NR concentration 270 nM)
Method in brief: as §1

[4] = tested on: LXRb:RXRa (NR concentration 270 nM, RXRa partner concentration 90 nM)
Method in brief: as §1

[5] = tested on: LXRb homodimer (NR concentration 270 nM)
Method in brief: as §1

[6] = tested on: PPARa:RXRa (NR concentration 270 nM, RXRa partner concentration 90 nM)
Method in brief: as §1

[7] = tested on: PPARg:RXRa (NR concentration 180 nM, RXRa partner concentration 90 nM)
Method in brief: as §1

[8] = tested on: PPARg:RXRa 270nM:90nM, anti-RXR (NR concentration 270 nM, RXRa partner concentration 90 nM)
Method in brief: as §1

[9] = tested on: PPARg:RXRa 30nM:10nM, anti-RXR (NR concentration 30 nM, RXRa partner concentration 10 nM)
Method in brief: as §1

[10] = tested on: PPARg:RXRa 90nM:30nM, anti-RXR (NR concentration 90 nM, RXRa partner concentration 30 nM)
Method in brief: as §1

[11] = tested on: PPARg:RXRa DBDmut IVT, anti-RXR (DBD mutation: RXRa K156A/R161A, NR concentration 270 nM, RXRa partner concentration 90 nM)
Method in brief: as §1

[12] = tested on: PPARg:RXRa IVT, anti-PPARg (NR concentration 270 nM, RXRa partner concentration 90 nM)
Method in brief: as §1

[13] = tested on: PPARg DBDmut:RXRa IVT, anti-PPARg (DBD mutation: PPARg1 K132A/R137A, NR concentration 270 nM, RXRa partner concentration 90 nM)
Method in brief: as §1

[14] = tested on: PPARg DBDmut IVT, anti-PPARg (DBD mutation: PPARg1 K132A/R137A, NR concentration 270 nM)
Method in brief: as §1

[15] = tested on: PPARg homodimer (NR concentration 180 nM)
Method in brief: as §1

[16] = tested on: PXR:RXRa (NR concentration 270 nM, RXRa partner concentration 90 nM)
Method in brief: as §1

[17] = tested on: PXR homodimer (NR concentration 270 nM)
Method in brief: as §1

[18] = tested on: RARa:RXR (NR concentration 270 nM, RXRa partner concentration 90 nM)
Method in brief: as §1

[19] = tested on: RARa homodimer (NR concentration 270 nM)
Method in brief: as §1

[20] = tested on: RARb:RXRa (NR concentration 270 nM, RXRa partner concentration 90 nM)
Method in brief: as §1

Sequence	PBM binding z-score [1]	PBM binding z-score [2]	PBM binding z-score [3]	PBM binding z-score [4]	PBM binding z-score [5]	PBM binding z-score [6]	PBM binding z-score [7]	PBM binding z-score [8]	PBM binding z-score [9]	PBM binding z-score [10]	PBM binding z-score [11]	PBM binding z-score [12]	PBM binding z-score [13]	PBM binding z-score [14]	PBM binding z-score [15]	PBM binding z-score [16]	PBM binding z-score [17]	PBM binding z-score [18]	PBM binding z-score [19]	PBM binding z-score [20]
GCTTACGGGTTAAAGGTTATAGCATGAATAGAAT	4.76	4.09	0.422	4.17	0.397	5.9	8.86	7.5	6.81	8.18	1.96	4	0.8	1.12	1.78	4.18	0.49	6.08	1.07	2.31
ATCTCTAGGTAAAGTTCAGTGACAGATCGATAGA	1.17	2.06	1.97	1.27	1.26	2.36	3.41	4.29	2.51	4.24	2.61	2.57	1.53	2.1	2.05	2.12	2.52	1.43	2.08	2.75
ATCGAAAGGTCGTGAGGGGAGTATACAGAAAGGC	5.36	4.07	0.475	3.55	1.22	5.08	3.7	4.21	1.39	3.1	0.526	2.01	1.57	0.649	2.22	2.99	0.725	3.78	0.753	4.03
CCTACTGGGCCAAAAAGATCATTGATGCCGATAA	-0.2	-0.313	-0.155	-0.481	-0.601	0.11	0.525	0.504	-0.0196	0.372	3.14	2.44	-0.679	-0.158	0.38	-0.395	-0.298	-0.562	0.184	-0.239
GATACAGGGTCAGGTAGAGGCCAGAGTATGGAAA	4.61	2.74	-0.128	2.58	-0.154	4.6	3.75	3.23	0.959	2.07	0.739	2.45	0.9	0.631	2.28	2.96	0.741	3.47	1.29	4
TAGCCTAGGTCAGATCGCGCCAGTATACGCTATA	1.75	0.937	-0.15	1.09	-0.19	1.63	0.856	0.842	0.125	0.595	0.721	1.46	-0.73	0.133	0.207	0.262	-0.578	0.7	-0.794	2.95
CATACAGGGTCAGATAGGCCAGAGTAGGGACGGC	4.34	3.14	0.146	2.31	0.65	4.26	3.15	2.6	0.58	1.71	0.492	2.13	1.29	1.07	2.72	2.05	0.241	2.94	0.209	3.55
ACTAGTTGGTCATCTGAGGTCACACACAATTCGG	3.47	5.26	5.1	4.09	1.65	3.98	2.52	2.62	1.13	2.05	2.52	3.08	1.2	0.851	3.6	5.61	2.26	4.86	1.05	3.69
CCGAGTAGGTTATGGCGCATTCAGGCAACGGTGA	-0.0642	0.163	-0.0103	0.076	-0.283	0.62	0.319	0.503	-0.377	0.107	3.17	1.71	-0.391	-0.415	0.648	-0.289	-0.0371	0.131	0.249	0.551
TCAGACAGGTGAAGGTAACTCATGTACGCAGTCG	0.849	1.03	-0.116	0.964	-0.0252	1.26	0.954	2.14	4.07	2.81	2.93	1.04	0.0578	0.317	0.397	0.672	0.214	0.117	0.348	1.04
CCTACAGGGTCAGCTAGGCCAGAGTAGGGACGGC	4.39	2.61	-0.714	1.7	-0.84	4.2	2.56	2.7	0.464	1.31	0.563	1.44	-0.42	-1.17	1.25	1.92	-0.627	2.68	-0.295	4.03
ATCTCTAGGTAAGACTCAGTTCAGTGTAGAACGC	0.302	0.547	0.708	0.286	0.886	0.0925	-0.0106	0.309	0.182	0.398	2.3	1.23	0.993	0.824	1.01	1.15	1.68	0.389	1.23	0.291
ACTATTAGTTGACTTAGTGCAACCGATACGACGC	-0.217	-0.0103	-0.0872	-0.107	0.478	-0.0535	0.743	0.105	0.433	0.153	0.167	0.382	0.85	0.707	0.732	0.283	0.128	0.123	0.689	0.309
TCTTGTAGATGAATAGAGGTTAAGAAAGTGCGCT	1.46	3.5	0.638	1.98	0.559	1.93	0.366	2.17	3.31	2.67	2.5	1.18	0.58	0.95	0.765	3.01	0.505	1.86	1.12	1.01
TCTATTCGTTGATTAGGGCAACCGAAACAGCGGA	0.77	0.642	-0.323	0.409	0.94	0.827	0.127	1.93	3.6	2.72	1.61	1.69	1.2	0.685	0.326	0.454	0.0175	0.417	-0.0226	0.637
